# Measured values as given in article PMC4336329 (PLoS ONE, 2015).
# Hit rate of the full screen: of about 310,000 compounds, about 14,000 (4.5%) showed an effect of 50% or more. The effect is printed as a negative number. The sample holds strong results, similar compounds and a random draw of the others, so the mix is not that of the screen.
# Target: human ether-à-go-go-related gene (hERG) potassium channel (human, UniProt Q12809)
# Assay: primary screen, population patch clamp on CHO cells stably expressing hERG; higher = less effect of the substance
# 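Also: peak tail current of the secondary pulse compared with the same well before compound.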
# Chain of human ether-à-go-go-related gene (hERG) potassium channel (Q12809 whole entry, looked up): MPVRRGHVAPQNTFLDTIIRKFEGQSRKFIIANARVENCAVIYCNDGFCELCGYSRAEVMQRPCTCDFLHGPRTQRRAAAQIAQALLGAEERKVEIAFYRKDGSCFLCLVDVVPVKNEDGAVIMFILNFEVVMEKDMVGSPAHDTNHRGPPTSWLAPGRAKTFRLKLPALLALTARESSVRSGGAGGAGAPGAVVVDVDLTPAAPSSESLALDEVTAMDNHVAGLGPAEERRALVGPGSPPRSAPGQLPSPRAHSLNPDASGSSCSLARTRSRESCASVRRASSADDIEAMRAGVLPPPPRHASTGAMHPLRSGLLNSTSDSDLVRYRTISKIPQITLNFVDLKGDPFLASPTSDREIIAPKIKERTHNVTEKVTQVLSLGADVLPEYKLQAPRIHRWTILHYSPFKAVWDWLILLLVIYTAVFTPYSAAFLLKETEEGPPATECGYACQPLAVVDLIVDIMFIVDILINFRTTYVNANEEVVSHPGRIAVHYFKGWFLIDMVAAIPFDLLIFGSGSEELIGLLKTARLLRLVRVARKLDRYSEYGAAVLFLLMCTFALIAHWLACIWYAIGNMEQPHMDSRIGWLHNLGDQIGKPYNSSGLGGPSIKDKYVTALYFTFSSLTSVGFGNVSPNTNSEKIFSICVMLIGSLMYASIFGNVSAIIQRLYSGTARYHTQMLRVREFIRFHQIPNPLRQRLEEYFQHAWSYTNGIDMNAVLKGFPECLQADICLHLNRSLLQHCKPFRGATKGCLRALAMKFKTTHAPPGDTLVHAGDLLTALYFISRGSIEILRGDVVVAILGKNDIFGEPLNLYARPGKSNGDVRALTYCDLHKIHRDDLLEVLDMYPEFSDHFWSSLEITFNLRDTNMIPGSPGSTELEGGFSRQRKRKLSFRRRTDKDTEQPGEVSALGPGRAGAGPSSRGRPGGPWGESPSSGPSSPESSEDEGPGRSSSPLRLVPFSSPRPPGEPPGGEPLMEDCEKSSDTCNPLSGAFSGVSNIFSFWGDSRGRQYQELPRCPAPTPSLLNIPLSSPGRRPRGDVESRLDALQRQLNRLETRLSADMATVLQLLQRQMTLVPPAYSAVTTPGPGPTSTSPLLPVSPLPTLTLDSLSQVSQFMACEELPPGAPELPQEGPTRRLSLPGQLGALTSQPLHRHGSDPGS
row,SMILES,"hERG current change (%, negative = inhibition) at 10uM"
1,COc1cccc2c(=O)cc(C)n(CC(=O)Nc3cccc(C)c3)c12,-59.4%
2,COc1cccc(OC)c1C(=O)Nc1cccc(-n2cnnn2)c1,15.7%
3,COc1cc2[nH]c(=O)n(CCCC(=O)N3CC=C(c4ccccc4)CC3)c(=O)c2cc1OC,-12.9%
4,CN(C)CCNC(=O)c1ccc2c(=O)n(Cc3ccc(Cl)cc3)c(=S)[nH]c2c1,-27.8%
5,O=C(NCCCc1ccncc1)C1CCC(=O)N(Cc2cccc(F)c2)C1 (stereo not drawn),-14.5%
6,CCN(CC)c1nc(N)c([N+](=O)[O-])c(NCCO)n1,12.1%
7,O=C(CSc1nnc(-c2cccs2)o1)N1CCCc2ccccc21,3.02%
8,CCOC(=O)c1c(NC(=O)CCS(=O)(=O)c2ccccc2)sc2c1CC(C)(C)NC2(C)C,-44.9%
9,CCCn1c(=O)[nH]c(=O)c2c1nc(-c1ccc(C(F)(F)F)cc1)n2CCOC,-4.45%
10,O=C(O/N=C\c1ccc(N2CCCCC2)c([N+](=O)[O-])c1)c1ccc(Cl)cc1Cl,-1.17%
11,CCn1c(SCC(=O)NC2CCCC2)nnc1-c1ccoc1C,14%
12,CCC(C)NCC(=O)Nc1ccc([N+](=O)[O-])cc1C(=O)Nc1ccccc1F (stereo not drawn),-34.7%
13,COC(=O)C1CCN(Cc2ccc(OCCCN3CCN(c4ccc([N+](=O)[O-])cc4)CC3)cc2)CC1,-73.7%
14,CC(C)n1cc(CN2CCN(CCc3ccccc3)C(CCO)C2)cn1 (stereo not drawn),-53.4%
15,O=C(O)c1cc(-c2cccs2)nc2ccc(F)cc12,13.2%
16,Cc1ccccc1CN1CCN(Cc2cc3ccccc3o2)CC1CCO (stereo not drawn),-6.94%
17,CCOC(=O)c1c(C)[nH]c(C(=O)OCc2ccc(F)cc2)c1C,-0.855%
18,CCn1c(SCC(=O)NCCc2ccccc2)nc2c(c1=O)SC(C)C2 (stereo not drawn),5.03%
19,CCN1CCN(c2nn3c(=O)c4ccccc4nc3c3ccccc23)CC1,-72.7%
20,CCCCC(=O)Nc1cccc(NC(=O)c2ccc3c(c2)OCO3)c1,6.43%
21,NC(=O)C1CCN(CC(=O)Nc2cccnc2Cl)CC1,19.4%
22,O=C(c1ccc(NS(=O)(=O)c2ccccc2)cc1)N1CCN(Cc2ccc3c(c2)OCO3)CC1,-63.8%
23,O=C(NCCc1nc2ccccc2[nH]1)/C(=C/c1ccc(F)cc1)NC(=O)c1ccco1,-62.8%
24,CC(=O)Nc1ccc(NC(=O)CSc2nnc(-c3cccs3)n2C)cc1,-7.69%
25,O=c1c2c(ncn2C2CCCC2)n(Cc2ccccc2)c(=O)n1CCOc1ccccc1,-8.64%
26,COc1ccc(N2CC(C(=O)OCC(=O)Nc3ccccc3C)CC2=O)cc1 (stereo not drawn),15.6%

row,SMILES,"hERG current change (%, negative = inhibition) at 10uM"
1,CC12CCC(=O)N1C(C(=O)Nc1cccc(S(=O)(=O)N3CCCCCC3)c1)CS2 (stereo not drawn),-69.8%
2,Cc1cccc(NC(=O)c2nc[nH]c2C(=O)N2CCc3ccccc3C2)c1,5.13%
3,CCOc1ccc(C(=O)C[n+]2ccc(C(=O)NCCO)cc2)cc1.[Br-],18.3%
4,O=C(Cn1ncc2c3ccccc3n(Cc3ccc(F)cc3)c2c1=O)N1CCN(c2ncccn2)CC1,-16.2%
5,O=c1cnc2ccccc2n1Cc1ccc(Br)cc1,0.175%
6,CC(C)OCCCNC(=O)C1CCC(CNS(=O)(=O)c2ccccc2)CC1 (stereo not drawn),-7.62%
7,[O-][n+]1onc2c1CCC1N(O)C(c3ccccc3)CC21O (stereo not drawn),14.7%
8,O=C(NC1CCN(C(=O)c2cccs2)CC1)c1ccccc1,-19.3%
9,CC(C)n1c(N2CCN(C(=O)NCc3ccccc3)CC2)nc2ccccc21,-59.2%
10,CC(O)c1nc2ccccc2n1CCCOc1ccccc1 (stereo not drawn),-7.48%
11,NC(N)=NS(=O)(=O)c1ccc(NC(=S)NC(=O)c2ccncc2)cc1,2.9%
12,COc1ccc2nc(N3CCCC(C(=O)NCCCN4CCN(C)CC4)C3)sc2c1 (stereo not drawn),1.67%
13,Cl.OC(CNCc1ccc(-c2ccccc2)cc1)c1ccccc1 (stereo not drawn),-16.1%
14,CCOc1cccc(CN2CCCC(C(=O)Nc3ccc(-c4ccn[nH]4)cc3)C2)c1O (stereo not drawn),-29.5%
15,Cc1nc2ccc(S(=O)(=O)NC(C(=O)N3CCCC3)C(C)C)cc2s1 (stereo not drawn),7.12%
16,COc1ccc(-c2csc(NC(=O)c3cc(=O)c4ccccc4o3)n2)cc1OC,4.58%
17,CC1CC(=O)C2=C(C1)Nc1ccccc1N=C2 (stereo not drawn),-4.46%
18,Clc1ccc(Cn2ncc3c(NCc4ccccc4)ncnc32)cc1,-1.94%
19,COc1ccc(-c2oc3ncnc(NCCCN(C)C)c3c2-c2ccc(OC)cc2)cc1,-60.2%
20,COc1ccc(NC(=S)N(Cc2cccnc2)Cc2ccco2)cc1,-24.5%
21,CC1C(=O)CC(c2ccccc2)NC1c1ccccc1 (stereo not drawn),-7.08%
22,Cc1cc(C)n(-c2nc(NC(C)(C)C)nc(NC(C)(C)C)n2)n1,-6.46%
23,CCCn1c(SCC(=O)NC2CC2)nnc1-c1ccccn1,-2.29%
24,COc1ccc(C=C(C#N)C#N)c(CSc2ccccn2)c1,1.19%
25,Cc1ccc(NC(=O)C(Cc2ccccc2)n2cccc2)cc1 (stereo not drawn),3.37%
26,Cc1cc(O)c(CN2CCN(c3ccccc3)CC2)cc1C,3.98%

row,SMILES,"hERG current change (%, negative = inhibition) at 10uM"
1,Cc1cc(CN2CCCC(C(=O)Nc3cccc(-n4cccn4)c3)C2)cc(C)c1O (stereo not drawn),-42%
2,Cc1ccc(SC(C)c2nc(-c3cccnc3)no2)cc1 (stereo not drawn),-30.5%
3,Cc1cc2c(cc1S(=O)(=O)NCCc1ccc(Cl)cc1)OCC(=O)N2,-21.3%
4,CC(=O)Nc1ccc(S(=O)(=O)NNC(=O)c2ccc(S(=O)(=O)N3CCCCC3)cc2)cc1,6.41%
5,CCOC(=O)Nc1ccc(C)cc1NC(=O)OCC,11.7%
6,CC12CCC(C(=O)Nc3cccc(Cl)c3Cl)([C@H](Br)C1=O)C2(C)C (stereo partly drawn),-39.6%
7,CCN(CC(=O)NCc1ccc(Cl)cc1)C(=O)Cc1ccccc1[N+](=O)[O-],-63.4%
8,COc1ccccc1C(=O)NNC(=O)c1ccc(C)cc1,9.24%
9,CCOc1ccc2nc(NS(=O)(=O)Cc3ccccc3)sc2c1,9.15%
10,Cc1ccc2cc(CNC(C)C)c(=O)[nH]c2c1,-9.38%
11,CCN1CCN(c2ccc(NC(=O)c3cccc(F)c3)cc2Cl)CC1,-75.2%
12,FC(F)(F)c1cccc(CNC2c3ccccc3-c3ccccc32)c1.O=C(O)C(=O)O,20.4%
13,C/C(=N/NC(=O)CNC(=O)C1COc2ccccc2O1)c1ccc2c(c1)OCCO2 (stereo not drawn),-1.69%
14,Cl.c1ccc(C(c2nnnn2Cc2ccco2)N2CCN(C3CCCC3)CC2)cc1 (stereo not drawn),-53.5%
15,COc1cccc(NC(=O)NC2CCN(Cc3nnnn3Cc3ccc4c(c3)OCO4)CC2)c1,-23.3%
16,NC(=S)N=Nc1c(O)n(CCCl)c2ccc(Br)cc12,-27.4%
17,Cc1cccc2c1cnn2C(=O)CCC(=O)N1CCC(C)CC1,-14.1%
18,Oc1ccc(Br)cc1-c1cc(-c2ccc(Cl)cc2)n[nH]1,7.99%
19,Cc1ccccc1C(=O)NC1CCN(Cc2nnnn2Cc2ccc(F)cc2)CC1,-40.9%
20,CCOc1nc(N2CCCCC2)nc(-n2cc(-c3ccccc3)nn2)n1,8.93%
21,Cn1c(SCC(=O)NCc2ccco2)nnc1-c1cccs1,3.45%
22,COc1ccc(CN(C(=O)CN2C(=O)c3ccccc3S2(=O)=O)C(C(=O)NCC2CCCO2)c2ccco2)cc1 (stereo not drawn),-4.57%
23,CC1CCCN(c2c3c(nc4ccccc24)CCCC3)C1 (stereo not drawn),-65.2%
24,COc1ccc(N2CCN(C(=O)c3ccc(CS(=O)Cc4ccc(C)cc4)o3)CC2)cc1 (stereo not drawn),-18.3%
25,CCOC(=O)N1CCN(S(=O)(=O)c2ccc(C(=O)Nc3sc4c(c3C#N)CC(C)(C)NC4(C)C)cc2)CC1,14.6%
26,O=C(O)CCc1cccnc1,7.55%

row,SMILES,"hERG current change (%, negative = inhibition) at 10uM"
1,CN1CCN(c2ccc([N+](=O)[O-])cc2NC(=O)c2ccccc2Cl)CC1,-71.1%
2,O=C(CN1CCC(c2nc3ccccc3[nH]2)CC1)Nc1ccc2c(c1)OCO2,-53.1%
3,Cc1cc(OC(=O)c2ccc(S(=O)(=O)N(C)C)cc2)c([N+](=O)[O-])c(=O)[nH]1,10.6%
4,O=C(CCCc1nc2ccccc2s1)NCc1ccccc1F,-20.2%
5,CN1CCc2c(sc(NC(=O)c3ccc(C(=O)c4ccccc4)cc3)c2C(N)=O)C1.Cl,11.5%
6,CC(=O)NN1C(=O)/C(=C\c2ccc(Cl)cc2)SC1=S,0.662%
7,COc1ccc(N2CCCC2)c(NC(=O)c2ccc([N+](=O)[O-])o2)c1,14%
8,CC(C)(C)c1ccc(C(=O)N2CCN(Cc3ccccc3)CC2)cc1,-3.08%
9,O=C(c1ccc(F)cc1)N1CCCC(N2CCN(Cc3ccc4c(c3)OCO4)CC2)C1 (stereo not drawn),-22.2%
10,CCN(CC)S(=O)(=O)c1cc(C(=O)Nc2cc(Cl)ccc2N2CCN(C)CC2)ccc1Cl,-53.5%
11,COc1ccccc1N1CCN(C(=O)CSc2nc3ccccc3nc2N2CCCCC2)CC1,19%
12,CCOC(=O)CCNC(=O)N1CCCC(C(=O)c2cc(C)c(OC)c(C)c2)C1 (stereo not drawn),5.81%
13,COc1ccc(CCNc2ccc(C(CC(N)=O)NC(=O)Cc3cccc4ccccc34)cc2[N+](=O)[O-])cc1 (stereo not drawn),4.29%
14,Cc1cccc(-c2nc(S(=O)(=O)c3ccc(F)cc3)c(NCCCN3CCOCC3)o2)c1,-69.4%
15,O=C1C2CCCN2C(c2ccc(Cl)cc2)N1c1ccccn1 (stereo not drawn),-3.03%
16,CCCCOc1ccc(C(O)(CCN2CCOCC2)c2ccccc2)cc1.Cl (stereo not drawn),-21.7%
17,Cn1c(=O)cc2c3c(c(N4CCCCC4)ccc31)C(=O)c1ccccc1-2,-63.2%
18,Cc1ccc(N2CC(C(=O)NCCS(=O)(=O)N3CCN(c4ccccc4F)CC3)CC2=O)cc1 (stereo not drawn),13.2%
19,CC1CCN(C(=O)C(NS(=O)(=O)c2cccc3nsnc23)C(C)C)CC1 (stereo not drawn),-5.48%
20,OC(CNC1Cc2ccccc2C1)COc1ccc(Cl)cc1 (stereo not drawn),-68.8%
21,Cc1cccc(Nc2nc(N)c([N+](=O)[O-])c(N3CCN(C)CC3)n2)c1,-48%
22,COc1cccc(-c2csc(N3CCN(Cc4ccccc4)CC3)n2)c1,0.166%
23,COc1ccc(N2CCN(C(=O)C3CCN(S(=O)(=O)c4c(C)noc4/C=C/N(C)C)CC3)CC2)cc1,-53.8%
24,Cc1ccc(C)c(N2CCN(C(=O)CCNC(=O)Cn3ccc4ccccc4c3=O)CC2)c1,-3.39%
